Results reported in the supplement of paper PMC11482750.
± gives the standard deviation of the averaged measurements.

Each target was assayed with CCC1CCC(=O)O1 [γ-hexalactone] (assay: control-subtracted net OSN firing rate; higher = stronger neuronal activation). Conditions: odorant dilution (vol/vol): 1/100.
Procedure: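 Single sensillum recordings from olfactory sensory neurons. The neurons sit in the maxillary palp or antennal sensilla of D. melanogaster (wild type, mutants, or at1 empty-neuron lines expressing Or42a homologs or the A181D S307P mutant) and of four Scaptomyza species. Each odorant was given as a 1 s pulse from 20 µl loaded on filter paper at 1:100 vol/vol, diluted in mineral oil (γ-hexalactone in DMSO). Spikes were counted in a 0.5 s window starting 0.2 s after onset, background was subtracted, the count was doubled, and the mean solvent-control response was subtracted.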

| Target | control-subtracted net OSN firing rate |
| --- | --- |
| Canton-S pb1b | -7.71 ± 12 spikes/s |
| Or67dGal4, UAS-Sfla Or42a2 at1 | -3.14 ± 2.5 spikes/s |
| Or67dGal4, UAS-Sfla A181D S307P/+ at1 | 16.8 ± 14 spikes/s |
| Canton-S ab1a | 0.25 ± 12 spikes/s |
| Canton-S ab1d | 1.5 ± 5.5 spikes/s |
| Or67dGal4, UAS-Sfla Or42a3 at1 | 38.3 ± 15 spikes/s |
| Canton-S at1 | -2 ± 5.5 spikes/s |
| Canton-S at4b | -2 ± 13 spikes/s |
